Reference: PubChem BioAssay AID624352 (Sanford-Burnham Center for Chemical Genomics, 2012)
Screen size: about 360,000 compounds; about 2,600 (0.72%) were called active. Only a selection was taken, and actives are over-represented in it overall. Unmarked numbers belong to inactive results.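 The calls were made as follows: active = inhibition of the luminescence signal of 40% or more relative to plate controls, in a single-dose primary screen at 18.75 µM; inactive = the rest.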

Experiment: HIF-2a reporter inhibitors, primary screen, luminescence, 786-0 RCC cells (AID 624352)
Conditions: 786-0 RCC cells HIF-2a reporter, luciferase luminescence, overnight; at 18.8 µM; stronger effect = higher value
CC(=O)N(CN1C(=O)C2C3C=CC(C3)C2C1=O)c1cccc(Cl)c1 (stereo unspecified) showed an inhibition of 9.8%.
In the case of COc1ccc(C(=O)/C=C/c2ccc(-c3ccccc3)cc2)cc1CSCC(=O)O, the inhibition is reported as 67.7% (active).
With CCOC(=O)c1c(C)oc(C)c(C(=O)OCC)c1=O the inhibition was 0.843%.
For COCC(C)n1c(C)cc(C(=O)COc2ccc(C)nc2[N+](=O)[O-])c1C (stereo unspecified), the inhibition was 50.6% (active).
In the case of C[C@H]1Cn2cnc(C(=O)N[C@@H](Cc3c[nH]c4ccccc34)C(=O)OC(C)(C)C)c2C(=O)N1, the inhibition is reported as -4.95%.
Cc1ccc(S(=O)(=O)N(CC(=O)Nc2cccc([N+](=O)[O-])c2)Cc2ccc(Cl)cc2)cc1 showed an inhibition of 8.15%.
Compound CC(NS(=O)(=O)c1ccccc1)c1n[nH]c(=S)n1-c1ccccc1 (stereo unspecified) has an inhibition of 16.8%.
CC(=O)Nc1cc(-c2ccccc2N(C)C)cn2c(-c3ccc(F)c(Cl)c3)cnc12 showed an inhibition of -0.208%.
In the case of CN(C)c1nc2n(c(=O)n1)CCO2, the inhibition is reported as 6.35%.
In the case of CC1Cc2ccccc2N1C1=CC(=O)CC(C)(C)C1 (stereo unspecified), the inhibition is reported as 9.32%.
For NS(=O)(=O)c1cc(Cl)c(Cl)c(S(N)(=O)=O)c1, the inhibition was -2.27%.
With COc1ccc(C(=O)COC(=O)CN2C(=O)C3CC=CCC3C2=O)c(OC)c1 (stereo unspecified) the inhibition was -7.43%.
For Cc1cc(C)n(C(=O)CCNC(=O)c2ccccc2Cl)n1, the inhibition was 5.47%.
In the case of NC(N)=Nc1nc(-c2ccccc2)c2cc(Cl)ccc2n1, the inhibition is reported as 41.9% (active).
CCCC(=O)N1CCN(c2nnc(-c3ccc(C)cc3)c3ccccc23)CC1 gave an inhibition of 12.6%.
With COc1ccc(CCNC(=O)C(=O)NCC2OCCN2S(=O)(=O)c2ccc(F)cc2)cc1OC (stereo unspecified) the inhibition was -5.35%.
In the case of C=CCN(C(=O)Cn1ncc2c1-c1cc(C)ccc1OC2)c1ccccc1, the inhibition is reported as 8.04%.
CC(=O)Nc1ccc(/C(C)=N/NC(=O)CN(c2ccccc2Br)S(C)(=O)=O)cc1 showed an inhibition of 1.74%.
With Cc1cc(NS(=O)(=O)c2ccc(NC(=S)NC(=O)c3ccc(F)cc3Cl)cc2)no1 the inhibition was 21.4%.
In the case of COc1ccc(Nc2ncnc3ccc(Br)cc23)c(OC)c1, the inhibition is reported as 75.3% (active).
In the case of OCCCNc1nccc(-c2cc(Nc3cccc(Cl)c3)ncn2)n1, the inhibition is reported as -18.5%.
With CN(c1ccc2nc3ccccc3c(=O)n2n1)C1CCCCC1 the inhibition was 78.2% (active).
In the case of CCC(C)(C)c1ccc(Oc2ccc(NC(=O)COC(=O)C3=COCCO3)cc2)cc1, the inhibition is reported as 82.3% (active).
Work on CN(C)CCn1c2c(c(SCC(=O)NCc3ccccc3)nc1=O)CCC2 yielded an inhibition of 11.3%.
For COc1cc(C(=O)NCc2nnc(SCC(=O)c3ccc(Cl)cc3)o2)cc(OC)c1OC, the inhibition was 5.32%.
Compound O=C(c1ccc2ccccc2n1)N1CCN(c2ccccc2Cl)CC1 has an inhibition of -107%.
Cc1nn(-c2ccccc2)c(=O)c2noc(C)c12 gave an inhibition of 3.29%.
Work on CCN(CC(=O)Nc1c(F)cccc1F)C(=O)c1ccc(-c2ccc(C(C)=O)cc2)o1 yielded an inhibition of -53.4%.
O=C(CCN1C(=O)c2ccccc2C1=O)Nc1ccncc1 gave an inhibition of 13.6%.
With CC(=O)Nc1c(-c2ccc(C)cc2)nc2ccc(Cl)cn12 the inhibition was 4.44%.
Compound NC(c1csc(NC(=O)Nc2ccccc2Oc2ccccc2)n1)c1ccccc1Cl (stereo unspecified) has an inhibition of 24.3%.
Work on COCC(C)n1c(SCC(=O)NC2CCCCC2C)nc2ccccc2c1=O (stereo unspecified) yielded an inhibition of 15%.
O=C1CCC(=O)N(c2ccccc2)N1 showed an inhibition of 9.24%.
For CCOC(=O)c1c(C)[nH]c2c1-c1ccccc1C(=O)C2=O, the inhibition was 96.1% (active).
COc1ccc(-c2nc3c(s2)CCc2onc(-c4ccc(OC)cc4)c2-3)cc1 showed an inhibition of -8.84%.
With CS(=O)(=O)N(Cc1ccc(Cl)cc1)c1ccc(C(=O)NCCSCc2ccco2)cc1 the inhibition was 43.2% (active).
In the case of CCN1CCN(C(=O)C2CCN(S(=O)(=O)c3cc(Cl)ccc3Cl)CC2)CC1, the inhibition is reported as 6.56%.
With Cc1ccc2[nH]c(C(=O)O)c(NC(=O)c3ccccc3[N+](=O)[O-])c2c1 the inhibition was 13.4%.
CCc1ccc(CNC(=O)C2CCCN(c3nc4ccccc4o3)C2)cc1 (stereo unspecified) gave an inhibition of 12.9%.
For Cc1nnnn1/C(=C\c1ccccc1)C(=O)OCC(=O)N1CC2(C)CC1CC(C)(C)C2 (stereo unspecified), the inhibition was 50.7% (active).
COc1ccc(OC)c(NC(=O)C2CCCN2S(=O)(=O)c2cccc3nsnc23)c1 (stereo unspecified) showed an inhibition of 16.7%.
With Cc1ccc(N2CC(C(=O)N3CCC4(CC3)CC(=O)c3ccccc3O4)CC2=O)cc1C (stereo unspecified) the inhibition was 2.59%.
With Cc1cccc(C(=O)OC(C)C(=O)NC2CCCc3ccccc32)c1O (stereo unspecified) the inhibition was 3.74%.
O=C(CCCN1C(=O)C(c2ccccc2)Oc2cccnc21)Nc1ccccc1Br (stereo unspecified) showed an inhibition of 12.9%.
Cc1c(NC(=O)C(C)OC(=O)c2cc3c4ccccc4n(C)c3s2)c(=O)n(-c2ccccc2)n1C (stereo unspecified) showed an inhibition of 4.75%.
With Nc1cccc(OCCCCCOc2cccc(N)c2)c1 the inhibition was -55.8%.
